The panel holds about 83,000 compounds, 20% with a hit somewhere; the sample as a whole holds those more often.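 The endpoint reported here, percent growth, reads 100 for growth as untreated, 0 for no net growth and -100 for all cells dead.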 Unmarked numbers belong to inactive results. The source made the active and inactive calls. Rule for the calls: active = growth percent below 10; inactive = the rest.
Experiments:
Experiment in all cases: NCI-60 one-dose screen, 48 h (100 = growth as untreated, 0 = no growth, -100 = all killed)
Details in all cases: 10 µM unless noted
[1] = tested on: NCI-H23 lung
[2] = tested on: NCI-H226 lung
[3] = tested on: NCI-H322M lung
[4] = tested on: HOP-62 NSCLC
[5] = tested on: NCI-H460 lung
[6] = tested on: HOP-92 NSCLC
[7] = tested on: NCI-H522 lung
[8] = tested on: A549/ATCC NSCLC
[9] = tested on: 786-0 renal
[10] = tested on: COLO 205 colon

Structure (SMILES)	growth [1]	growth [2]	growth [3]	growth [4]	growth [5]	growth [6]	growth [7]	growth [8]	growth [9]	growth [10]
COc1ccc(C2CC(=O)c3c(O)c(OC)c(OC)c(OC)c3O2)cc1O (stereo not given)	33.8%	89.2%	44.3%	61.9%	3.01% (active)	79.5%	13.1%	28.7%	49%	67.3%
N#Cc1cc2[nH]c3ccc(OC(F)(F)F)cc3c2oc1=O	83.7%	82.4%	93.5%	56.6%	87.6%	104%	42.4%	91.3%	93.9%	86.8%
O=C(/C=C/c1ccc2c(c1)OCO2)c1c(O)c2ccccc2oc1=O	102%	107%	107%	80.9%	103%	103%	75.7%	76.5%	99.8%	99.3%
CNC(=O)c1cc(Oc2cccc3nc(Nc4ccc(Cl)c(F)c4)ccc23)ccn1	62.4%	43.4%	78.8%	34.8%	60.6%	9.48% (active)	52.7%	61.3%	41.7%	84.3%
Cn1cc(-c2cnn3c(N)c(Br)c([C@@H]4CCCNC4)nc23)cn1	39.6%	60%	48.2%	28.8%	35%	54.6%	28.4%	41.5%	37%	14.3%
COc1cc2ncnc(Nc3cccc(Cl)c3F)c2cc1OC(=O)N1CCN(C)C[C@H]1C	92%	75.7%	10.5%	61.8%	90.2%	51.9%	16.2%	40.8%	75.6%	79.5%
COC(=O)[C@@H](OC)[C@@H]1Cc2cc3cc(OC4CC(OC5CC(O)C(O)C(C)O5)C(O)C(C)O4)c(C)c(O)c3c(O)c2C(=O)[C@H]1OC1CC(OC2CC(OC3CC(C)(O)C(O)C(C)O3)C(O)C(C)O2)C(O)C(C)O1 (stereo not given in full)	-47.3% (active)	-41.9% (active)	12.3%	6.33% (active)	4.95% (active)	-15.6% (active)	-30.3% (active)	8.71% (active)	9.07% (active)	-37.2% (active)
C/C(=C(/c1ccc(Cl)cc1)c1ccc(OCCN2CCCCC2)cc1)c1ccccc1	76.3%	98.7%	91.4%	68.8%	74.4%	83.6%	81.4%	57.2%	75.6%	11.8%
NC1=Nc2ccccc2N(O)N1	102%	98.2%	96.8%	80.9%	110%	107%	71.7%	74.3%	101%	105%
Cc1nn(-c2ccccc2)c2c1N=c1s/c(=C\c3cn(-c4ccccc4)nc3-c3ccc(Cl)cc3)c(=O)n1C(C)N2 (stereo not given)	79.4%	93.2%	113%	102%	93%	66.7%	10.2%	87.8%	77.1%	99.2%
CO[C@@H](C(=O)N1Cc2[nH]nc(NC(=O)c3ccc(N4CCN(C)CC4)cc3)c2C1)c1ccccc1	36.8%	37.3%	-0.392% (active)	-6.89% (active)	4.44% (active)	-63.8% (active)	12.6%	19.1%	10.7%	-88.2% (active)
COc1ccc(-c2ccc3ncc4c(c3c2)n(-c2ccc(N3CCNCC3)c(C(F)(F)F)c2)c(=O)n4C)cn1	-71.6% (active)	-66.4% (active)	-89.6% (active)	-72% (active)	-82.9% (active)	-83.2% (active)	-61.7% (active)	-83.2% (active)	-81.1% (active)	-73.9% (active)
c1cc[n+](Cc2c3ccccc3cc3c2ccc2ccccc23)cc1	16.9%	26.3%	53.9%	23.7%	42.8%	25%	18.4%	63.7%	38%	2.06% (active)
Cc1cn(-c2cc(NC(=O)c3ccc(C)c(Nc4nccc(-c5cnccn5)n4)c3)cc(C(F)(F)F)c2)cn1	73%	86.9%	95.3%	55.9%	61.7%	89%	43.1%	62.5%	97.7%	25.3%
COc1cc2ncnc(Oc3cccc(NC(=O)Nc4cc(C(C)(C)C(F)(F)F)on4)c3)c2cc1OC	19.4%	23.9%	1.62% (active)	37.1%	34.3%	-3.15% (active)	0.301% (active)	33.4%	39.5%	1.14% (active)
COC[C@@H](C)n1c(C2CCOCC2)nc2c1C1C=C(OC)C(c3c(C)noc3C)=CC1N=C2 (stereo not given in full)	48.5%	65.1%	40.7%	51.5%	59.4%	11.1%	-1.23% (active)	42.6%	48.6%	31.9%
COc1cc(NCCCN)c2ncccc2c1	70.8%	92.7%	82.9%	79.4%	74%	50.7%	84%	95.9%	95.7%	91.8%
C=CCCCC(=O)CCC(=O)OCC1O[C@@H](O[C@@H]2C(O)[C@@H](OC(C)=O)C(C)O[C@H]2O[C@H](CC=C)CCCCC)C(O)[C@@H](OC(=O)/C(C)=C/C)[C@@H]1OC(=O)/C=C/c1ccccc1 (stereo not given in full)	35.3%	9.34% (active)	39.6%	9.18% (active)	10.6%	0.347% (active)	34.8%	24.6%	18.9%	-8.37% (active)
CCCC(=O)OCC1OC(n2cnc3c(=S)nc[nH]c32)C(OC(=O)CCC)C1OC(=O)CCC (stereo not given)	29.4%	32.5%	35.4%	24.1%	54.9%	17.9%	-12.7% (active)	83.9%	22.3%	67.3%
COc1cnc2c(c1)C(=O)c1c-2n(CCCn2ccnc2)c(=O)c2cc(Cl)ccc12	-1.2% (active)	6.75% (active)	22.4%	-16.7% (active)	1.24% (active)	31.8%	12.3%	17.4%	-17.9% (active)	11.1%
COc1cc(CCc2cc(NC(=O)c3ccc(N4C[C@@H](C)N[C@@H](C)C4)cc3)n[nH]2)cc(OC)c1	40.1%	46.1%	22.7%	38.1%	24.6%	54.4%	40.4%	37.4%	38.6%	9.19% (active)
NC(=O)Nc1cc(-c2cccc(F)c2)sc1C(=O)N[C@H]1CCCNC1	-15.3% (active)	6.7% (active)	-17.8% (active)	-39.2% (active)	-21.6% (active)	-69.2% (active)	-19.2% (active)	-35.4% (active)	-82.8% (active)	-65.3% (active)
COc1ccc2c(CCCc3ccc(Cl)cc3Cl)c3[n+](cc2c1OC)CCc1cc2c(cc1-3)OCO2	-12.2% (active)	14.6%	35.9%	13.8%	4.66% (active)	0.488% (active)	-12.4% (active)	11.9%	16.5%	-59.6% (active)
COc1c(C(NC(=O)c2ccccc2)c2sccc2C)cc(Cl)c2cccnc12 (stereo not given)	100%	89.1%	99.8%	88.2%	106%	104%	72.4%	75.7%	98.9%	121%
Cn1c(=O)c(F)c(Nc2ccc(I)cc2F)c2c(=O)n(C[C@@H](O)CO)cnc21	21.5%	52.5%	14%	22.5%	62.3%	-23.8% (active)	41.4%	19.2%	58.3%	2.24% (active)
